Active and inactive are the calls of the source. Rule for the calls: active = hit-call score of the fitted dose curve at least 0.9, where 1 is the maximum; inactive = score below 0.9.

This test can be described thus: Tanguay_ZF_120hpf_MORT: Oregon State University Tanguay Lab 120 Hour Post-fertilization zebrafish Assay for Mortality (AID 2284399). How it is done:
Tanguay_ZF_120hpf is a whole embryo, multiplexed endpoint assay using zebrafish larvae exposed for 120 hours post fertilization on a 96-well plate.Tanguay_ZF_120hpf_MORT is one of one assay component(s) measured or calculated from the Tanguay_ZF_120hpf assay. It is designed to make measurements of zebrafish development as detected with brightfield microscopy of developing zebrafish embryos.Data from the assay component Tanguay_ZF_120hpf_MORT was analyzed into 1 assay endpoints. This assay endpoint, Tanguay_ZF_120hpf_MORT, was analyzed in the positive analysis fitting direction relative to DMSO as the negative control and baseline of activity. Using a type of viability reporter, gain-of-signal activity can be used to understand changes in developmentals as they relate to the whole embryo. To generalize the intended target to other relatable targets, this assay endpoint is annotated to the zebrafish development intended target family, where the subfamily is embryonic mortality.
Zebrafish husbandry: Tropical 5D wild-type adult zebrafish were housed in at an approximate density of 1000 per 100 gallon tank at the Sinnhuber Aquatic Research Laboratory, Oregon State University, Corvallis, OR. Each tank was kept at standard laboratory conditions of 28C on a 14-h light/10-h dark photoperiod in fish water consisting of reverse osmosis water supplemented with a commercially available salt (Instant Ocean). Spawning funnels were placed into the tanks the night prior, and embryos were collected and staged. To increase bioavailability, the chorion was enzymatically removed using pronase (63.6mg/ml, >/= 3.5U/mg, Sigma-Aldrich: P5147) at 4 hours post fertilization (hpf) using a custom automated dechorionator.Chemical exposures: Six hpf dechorionated embryos were placed 1 embryo per well in a 96-well plate prefilled with 90 ul of EM using automated embryo placement systems (AEPS). Ten microliters of each row of dilution plate 2 was added to 2 exposure plates. The final DMSO concentration used was 0.64% (vol/vol). Thirty-two embryos were also exposed to 5uM trimethyltin chloride (positive control). Plates were sealed to prevent evaporation and foil covered to reduce light exposure and kept in a 28C incubator. Embryos were statically exposed until 120 hpf. At 24 hpf, embryos were assessed for photomotor response using a custom photomotor response analysis tool (PRAT) and for developmental toxicity endpoints (MO24: mortality at 24 hpf, DP: developmental progression, SM: spontaneous movement, and NC: notochord distortion). At 120 hpf, locomotor activity was measured using Viewpoint Zebralab and assessed for 13 endpoints. Zebrafish acquisition and analysis program (ZAAP), a custom program designed to inventory, acquire, and manage zebrafish data, was used to collect developmental endpoints as either present or absent (i.e., binary responses were recorded). If mortality occurred for an embryo (at either 24 or 120 hpf), the non-mortality endpoints were not measured.
For the molecule `C=CC(=O)OCC(F)(F)C(F)(F)C(F)(F)COC(=O)C=C`, the AC50 (commonly the midpoint of the concentration-response curve, whichever way the signal moves) was 16.3 µM (active). For the molecule `O=C(O)CCC(F)(F)C(F)(F)C(F)(F)C(F)(F)C(F)(F)C(F)(F)C(F)(F)F`, the result was inactive. On the same count and under the same terms, under `O=S(=O)(Cl)C(F)(F)C(F)(F)C(F)(F)C(F)(F)C(F)(F)C(F)(F)C(F)(F)C(F)(F)F` stands “inactive”. Regarding `OCC(F)(F)C(F)(F)C(F)(F)C(F)(F)C(F)(F)C(F)(F)C(F)(F)C(F)(F)CO`, the AC50 is 19.6 µM (active).

With `O=C(O)C(F)(F)C(F)(F)C(F)(F)OC(F)(F)F`, the molecule was called inactive. Take `CO[Si](C)(CCC(F)(F)C(F)(F)C(F)(F)C(F)(F)C(F)(F)C(F)(F)F)OC`: the molecule was classed as inactive. Still for that read-out and setting: under `FC(F)(F)C(F)(F)C(F)(F)C(F)(F)C(F)(F)C(F)(F)CC[Si](Cl)(Cl)Cl` stands “inactive”.

Turning to `O=C(O)C(F)(F)C(F)(F)C(F)(F)C(=O)O`, the outcome was inactive. `O=S(=O)(O)CCC(F)(F)C(F)(F)C(F)(F)C(F)(F)C(F)(F)C(F)(F)C(F)(F)C(F)(F)F`: the concentration at half-maximal activity (AC50) was 64.2 µM (active). For the molecule `O=C(F)C1(F)C(F)(F)C(F)(F)C(F)(F)C(F)(F)C1(F)F`, the molecule was called inactive. On the same count and under the same terms, under `C=CC(=O)OCC(F)(F)C(F)(F)C(F)(F)C(F)(F)C(F)(F)C(F)(F)C(F)(F)C(F)F` stands “inactive”. As for `NC(=O)C(F)(F)C(F)(F)C(F)(F)C(F)(F)C(F)(F)C(F)(F)C(F)(F)F`, the AC50 is 41.3 µM (active). `C[Si](Cl)(Cl)CCC(F)(F)C(F)(F)C(F)(F)C(F)(F)C(F)(F)C(F)(F)F`: the result was inactive. Take `C=CC(=O)OCCC(F)(F)C(F)(F)C(F)(F)C(F)(F)F`: the call was inactive. In the case of `NC(=O)C(F)(F)C(F)(F)C(F)(F)C(F)(F)C(N)=O`, the call was inactive. On the same count and under the same terms, the value for `CN(C(=O)C(F)(F)C(F)(F)C(F)(F)F)[Si](C)(C)C` was “inactive”; that for `OCC(F)(F)C(F)(F)C(F)(F)C(F)(F)C(F)(F)C(F)(F)CO` was “inactive”. Still for that read-out and setting: the value for `NC(=O)C(F)(F)C(F)(F)C(F)(F)F` was “inactive”. Consider `CNS(=O)(=O)C(F)(F)C(F)(F)C(F)(F)C(F)(F)C(F)(F)C(F)(F)C(F)(F)C(F)(F)F`, for which the AC50 is 56.9 µM (active). `FC(F)(F)C(F)(F)C(F)(F)CC1CO1` (configuration not stated): the result was inactive. Same read-out and setting: under `O=C(O)CCC(F)(F)C(F)(F)C(F)(F)F` stands “inactive”; under `OCCCC(F)(F)C(F)(F)C(F)(F)C(F)(F)C(F)(F)C(F)(F)C(F)(F)C(F)(F)F`, “inactive”. Turning to `NC(=O)C(F)(F)C(F)(F)C(F)(F)C(F)F`, the call was inactive.

Regarding `OCC(O)CC(F)(F)C(F)(F)C(F)(F)C(F)(F)F` (configuration not stated), the molecule was called inactive. As to `OCCCCC(F)(F)C(F)(F)C(F)(F)C(F)(F)F`, the result was inactive. Regarding `FC(F)(F)C(F)(F)C(F)(F)C(F)(F)C(F)(F)C(F)(F)C(F)(F)CCI`, the call was inactive.

On to `CCOC(=O)CC(=O)C(F)(F)C(F)(F)F`, for which the outcome was inactive. On to `CCN(CCO)S(=O)(=O)C(F)(F)C(F)(F)C(F)(F)C(F)(F)C(F)(F)C(F)(F)C(F)(F)C(F)(F)F`, for which the outcome was inactive. As for `O=S(=O)(O)CCC(F)(F)C(F)(F)C(F)(F)C(F)(F)F`, the molecule was classed as inactive.

As for `NS(=O)(=O)C(F)(F)C(F)(F)C(F)(F)C(F)(F)C(F)(F)C(F)(F)F`, the AC50 is 11.1 µM (active). Turning to `COC(F)(C(F)F)C(F)(F)F` (configuration not stated), the molecule was classed as inactive. Still for that read-out and setting: under `OCC(F)(F)C(F)(F)C(F)(F)CO` stands “inactive”; under `OC(O)C(F)(F)C(F)(F)F`, “inactive”. On the same count and under the same terms, the value for `NC(O)(C(F)(F)F)C(F)(F)F` was “inactive”. Still for that read-out and setting: under `O=C(O)C(F)(F)C(F)(F)C(F)(F)OC(F)(C(F)(F)F)C(F)(F)F` stands “inactive”. Take `O=S(=O)(OCC(F)(F)F)C(F)(F)C(F)(F)C(F)(F)C(F)(F)F`: the molecule was classed as inactive. Regarding `OCC(O)CC(F)(F)C(F)(F)C(F)(F)C(F)(F)C(F)(F)C(F)(F)C(F)(F)C(F)(F)F` (configuration not stated), the result was inactive.
